In PubChem BioAssay (NCI):
Compounds without any hit were thinned out: in the full panel of roughly 83,000, 20% have a hit.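 Each cell line was grown in a 96-well plate and treated with one concentration of compound for 48 hours. Values below 10 were considered active.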 A number with no mark means an inactive call. Active and inactive are the calls of the source.

These compounds were tested on HL-60(TB) leukemia (assay: NCI-60 one-dose screen, 48 h (100 = growth as untreated, 0 = no growth, -100 = all killed)). Settings: 10 µM unless noted.
COc1ccc2c(c1)c(CC(=O)NCCOCCOCC(=O)Nc1ccc(OC)c(C(N)=O)c1O)c(C)n2C(=O)c1ccc(Cl)cc1 showed a growth of 107%.
Work on COC(=O)C1C2CC3c4[nH]c5cc(OC)ccc5c4CCN3CC2CC(OC2CCCCO2)C1OC (centres undefined) yielded a growth of 98.7%.
Compound C[C@H]1[C@H](C)CC[C@]2(CO)CC[C@]3(C)C(=CC[C@@H]4[C@@]5(C)Cc6c([nH]c7ccccc67)C(C)(C)[C@@H]5CC[C@]43C)[C@H]12 has a growth of 81.7%.
S=c1[nH]ccn1-c1c(Cl)cccc1Cl showed a growth of 93.5%.
CCCCNC(=O)c1ccccc1C was tested, and the growth was 84.4%.
O=C(Nc1ccccc1)Nc1ccc2cc3ccc(NC(=O)Nc4ccccc4)cc3nc2c1 gave a growth of 50.9%.
Work on Cc1nc2nc(N)nc(N)c2nc1C yielded a growth of 94.2%.
Cc1[nH]c(C2CC(c3ccc(C(F)(F)F)c(F)c3)=NN2C)c(C)c1C(=O)NCC(F)(F)F (centres undefined) gave a growth of 97.1%.
CN1C(=O)N(C)[C@H]2NC(NN)=N[C@H]21 was tested, and the growth was 102%.
Work on CCCCOc1ncnc2nc[nH]c12 yielded a growth of 99.4%.
COc1cc(OC)c(/C=C/c2cc[n+](C)c3ccccc23)c(OC)c1 was tested, and the growth was -25.6% (active).
For COc1ccc(NC(=O)/C=C(C)/C=C/C=C(C)/C=C/C2=C(C)CCCC2(C)C)cc1, the growth was 5.62% (active).
Work on Cc1nc(Nc2ccc(N)cc2)c2ccccc2n1 yielded a growth of 62%.
O=C(c1ccc(F)cc1)C1CCN(CCn2c(=O)[nH]c3ccccc3c2=O)CC1 was tested, and the growth was 97.3%.
COc1ccc(-c2nnc(N3CCN(C(=O)CN4CCN(c5ccc(Cl)cc5)CC4)CC3)nc2-c2ccc(OC)cc2)cc1 was tested, and the growth was -37.4% (active).
CC(C)=CCC[C@](C)(O)[C@H]1CC[C@]2(C)[C@@H]1CC[C@@H]1[C@@]3(C)C/C(=C/c4ccco4)C(=O)C(C)(C)[C@@H]3CC[C@]12C was tested, and the growth was 119%.
In the case of C=C1C(=O)O[C@H]2[C@H]1CC/C(COC(=O)CSCC(=O)OC/C1=C/CC[C@@]3(C)O[C@H]3[C@H]3OC(=O)C(=C)[C@@H]3CC1)=C\CC[C@@]1(C)O[C@@H]21, the growth is reported as -42% (active).
O=C1OCC2=C1C(c1ccccc1)c1cc3c(cc1N2CCO)OCCO3 (centres undefined) was tested, and the growth was -14.1% (active).
With Cn1cc(-c2ccc3ncc(-c4ccc(CC(=O)Nc5cc(C(C)(C)C)nn5C)cc4)cc3c2)cn1 the growth was -36.7% [30 µM] (active).
CN1CCN(Cc2ccc(NC(=O)c3cncc(C#Cc4cncc5[nH]ncc45)c3)cc2C(F)(F)F)CC1 was tested, and the growth was -28.9% (active).
With CC[C@@]12C=CCN3CC[C@]4(c5cc(NC(=O)COc6cc(OCC(=O)Nc7cc8c(cc7OC)N(C)[C@H]7[C@@](O)(C(=O)OC)[C@H](OC(C)=O)[C@]9(CC)C=CCN%10CC[C@]87[C@@H]%109)cc7oc(-c8ccccc8)cc(=O)c67)c(OC)cc5N(C)[C@@H]4[C@](O)(C(=O)OC)[C@H]1OC(C)=O)[C@H]32 the growth was 88.2%.
In the case of O=C(/C=C/c1ccc(F)cc1)N1CCN(C(=O)/C=C/c2ccc(C(F)(F)F)cc2)CC1, the growth is reported as 97%.
CCSC1=CC(=O)c2ccccc2C1=O gave a growth of 50.9%.
Work on COc1ccc(Cn2cc(C(=O)N=Nc3c(O)[nH]c4ccc(Br)cc34)nn2)cc1 yielded a growth of 85.2%.
